Test [1] can be described thus: TOX21_p53_BLA_p3_viability: Viability Assessment in the Tox21 HCT-116 p53 Agonism Beta-lactamase Assay, Phase 3 (AID 2283593).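 Further: cells exposed to compound for 16 h before reading.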 A digest of the protocol: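 HCT-116 cells (4000/well) rested 5 h at 37C, then got DMSO compounds by pin tool (217-fold dilution) for 16 h at 37C, 5% CO2. After the bla read, CellTiter-Glo was added and luminescence read at 30 min, room temperature.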

Test [2] is described as follows: TOX21_p53_BLA_p4_viability: Viability Assessment in the Tox21 HCT-116 p53 Agonism Beta-lactamase Assay, Phase 4 (AID 2283597).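 Further: hits lower the luminescence signal meaning cytotoxicity.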 A digest of the protocol:
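Cytotoxicity was inferred from loss of CellTiter-Glo luminescence. HCT116 cells had been dosed with compounds after 5 h plating, incubated 16 h at 37C and 5% CO2, and exposed to the CCF4-AM substrate for 2 h.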

Test [3] deals with Cellular tumor antigen p53 (Homo sapiens) (UniProt P04637). Briefly: TOX21_p53_BLA_p5_ratio: Tox21 HCT-116 p53 Agonism Beta-lactamase Assay, Ratio, Phase 5 (AID 2283599). A digest of the protocol: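 HCT-116 cells carrying a p53-inducible beta-lactamase reporter were seeded at 4000 cells/well and dosed after 5 h with compound in DMSO (217-fold dilution). After 16 h at 37C, CCF4-AM substrate was added for 2 h, and the 460/530 nm emission ratio was scored as gain-of-signal versus DMSO.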

Test [4] is described as follows: TOX21_p53_BLA_p5_viability: Viability Assessment in the Tox21 HCT-116 p53 Agonism Beta-lactamase Assay, Phase 5 (AID 2283600). A digest of the protocol: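 Luciferase-coupled ATP quantitation of cells treated for 16 h (37C, 5% CO2) with test chemicals delivered in DMSO via a 217-fold dilution; 4000 cells/well; reagent incubated 30 min at room temperature before luminescence reading.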

The target in test [5] is Cellular tumor antigen p53 (Homo sapiens) (UniProt P04637). Briefly: TOX21_p53_BLA_p4_ratio: Tox21 HCT-116 p53 Agonism Beta-lactamase Assay, Ratio, Phase 4 (AID 2283601). The gist of the method:
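HCT116 cells carrying an inducible beta-lactamase reporter were plated at 4000 cells/well, rested 5 h, then exposed to compounds in DMSO (217-fold dilution) for 16 h at 37C. CCF4-AM substrate was loaded 2 h at room temperature; 460/530 nm emission ratio scored gain-of-signal versus DMSO.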

Test [6] is described as follows: Tanguay_ZF_120hpf_MORT_legacy: (Legacy) Oregon State University Tanguay Lab 120 Hour Post-fertilization zebrafish Assay for Mortality (AID 2283633).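 On AC50: fitted as increase in binary mortality versus DMSO negative control.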 The gist of the method: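 Dechorionated Tropical 5D wild-type zebrafish embryos, one per well from 6 hpf, were statically exposed at 28C in the dark until 120 hpf (0.64% DMSO final). Mortality was scored as present/absent by brightfield microscopy, fitted positively versus DMSO.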

A short description of test [7]: Tanguay_ZF_120hpf_YSE_legacy: (Legacy) Oregon State University Tanguay Lab 120 Hour Post-fertilization zebrafish Assay for Yolk Sac Edema (AID 2283634).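 On AC50: actives raise the incidence of yolk sac edema above the DMSO baseline.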 A digest of the protocol: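 Tropical 5D wild-type embryos, dechorionated with pronase at 4 hpf, were exposed singly from 6 hpf to 120 hpf under static, sealed, dark conditions at 28C with 0.64% DMSO final. Yolk sac edema was scored present/absent by brightfield microscopy.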

Test [8] can be described thus: Tanguay_ZF_120hpf_AXIS_legacy: (Legacy) Oregon State University Tanguay Lab 120 Hour Post-fertilization zebrafish Assay for Body Axis Malformation (AID 2283635).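 On AC50: potency for an increased fraction of larvae scored with body axis malformation.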 The gist of the method:
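Tropical 5D wild-type zebrafish embryos, dechorionated with pronase at 4 hpf, were placed singly in wells at 6 hpf and exposed statically to test chemical (0.64% DMSO final) at 28C until 120 hpf, then scored by brightfield for body axis defects.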

Test [9] is described as follows: Tanguay_ZF_120hpf_EYE_legacy: (Legacy) Oregon State University Tanguay Lab 120 Hour Post-fertilization zebrafish Assay for Eye Malformation (AID 2283636).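 Further: binary presence or absence of eye malformation scored by brightfield in 120 hpf larvae.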 The gist of the method: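 Static waterborne exposure of dechorionated zebrafish embryos (strain Tropical 5D), 6 to 120 hpf, sealed plates at 28C, 0.64% DMSO vehicle. Eye malformation is scored as a binary endpoint, with gain of signal analysed relative to DMSO.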

Test [10] addresses Cellular tumor antigen p53 (Homo sapiens) (UniProt P04637). Briefly: TOX21_p53_BLA_p3_ratio: Tox21 HCT-116 p53 Agonism Beta-lactamase Assay, Ratio, Phase 3 (AID 2283596). The gist of the method: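 Cells were seeded at 4000/well, rested 5 h at 37C, then dosed with DMSO compound solutions (217-fold dilution) for 16 h. CCF4-AM substrate was loaded for 2 h at room temperature, and the 460/530 nm emission ratio was fitted for gain of signal versus DMSO.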

“And” between values parts separate entries of the source, which are not always exact repeats. Equal values may be shown once. Records with an inconclusive call do not appear. Where a structure was tested more than once in an assay, its records may differ in their call. The source made the active and inactive calls. How the source made its calls: active means hit-call score of the fitted dose curve at least 0.9, where 1 is the maximum; inconclusive means response in the unintended direction; inactive means score below 0.9.

Chain of Cellular tumor antigen p53 (Homo sapiens) (P04637 whole entry, looked up): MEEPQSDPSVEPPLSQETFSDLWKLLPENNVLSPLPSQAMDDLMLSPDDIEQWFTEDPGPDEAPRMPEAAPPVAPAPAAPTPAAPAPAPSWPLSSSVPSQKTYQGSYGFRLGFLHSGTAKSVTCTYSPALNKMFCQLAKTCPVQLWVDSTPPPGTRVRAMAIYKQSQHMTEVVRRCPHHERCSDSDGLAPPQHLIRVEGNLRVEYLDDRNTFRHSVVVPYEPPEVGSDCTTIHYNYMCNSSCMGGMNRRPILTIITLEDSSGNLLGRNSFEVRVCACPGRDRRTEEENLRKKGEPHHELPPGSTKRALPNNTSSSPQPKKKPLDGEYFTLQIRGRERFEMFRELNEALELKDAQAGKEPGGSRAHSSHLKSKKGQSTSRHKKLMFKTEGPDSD

What is called AC50 is the midpoint of the concentration-response curve, whichever way the signal moves. With `COC(=O)N(OC)c1ccccc1COc1ccn(-c2ccc(Cl)cc2)n1`, the compound was called inactive in test [1], in [2], in test [4], in test [7] and in [8]. Further, the results for the concentration at half-maximal activity (AC50) in test [3], in test [5] and in [6] were 1.9 µM (active), 1.67 µM (active) and 0.367 µM (active), respectively.

As to `CON(C)C(=O)Nc1ccc(Cl)c(Cl)c1`, the call in [1], in test [2], in test [3], in [4], in test [5] and in [6] was inactive. Moreover, the call in test [7] and in [8] was inactive.

As to `Fc1ccc(Oc2ccnc3cc(Cl)cc(Cl)c23)cc1`, the compound was called inactive in [1], in [2], in test [4], in test [6], in test [7] and in [8]. In addition, the half-maximal activity concentration (AC50) in [3] is 88.9 µM (active); in [5] it was 81.6 µM (active).

In the case of `CCCCC(CC)COC(=O)c1ccccc1C(=O)OCC(CC)CCCC` (stereo not drawn), the outcome in test [1], in test [2], in test [3], in [4], in test [5] and in test [6] was inactive. Also, the result in test [7] and in test [8] was inactive.

In the case of `N#CC(CCc1ccc(Cl)cc1)(Cn1cncn1)c1ccccc1` (stereo not drawn), the call in test [1], in test [3], in test [4], in [6], in test [7] and in test [8] was inactive. Moreover, the AC50 in [2] is 39.1 µM (active); in [5] it was 71.5 µM (active).

With `O=C(O)COc1nc(Cl)c(Cl)cc1Cl`, the call in test [1], in [2], in test [3], in test [4], in [5] and in [6] was inactive. Also, the call in test [7] and in [8] was inactive.

Regarding `CC1=C(C(=O)Nc2ccccc2)SCCO1`, the call in [1], in [2], in test [3], in test [4], in test [5] and in test [7] was inactive. The compound was classed as inactive in [8]. Also, the AC50 in [6] is 40.4 µM (active).

For `CCCC1COC(Cn2cncn2)(c2ccc(Cl)cc2Cl)O1` (stereo not drawn), the call in test [1], in test [2], in test [3], in test [4], in [5] and in test [6] was inactive. In [8], the compound was classed as inactive. Further, in [7], the half-maximal activity concentration (AC50) was 33.9 µM (active).

On to `CC(C)Oc1cc(-n2nc(C(C)(C)C)oc2=O)c(Cl)cc1Cl`, for which the outcome in [1], in test [2], in test [3], in test [5], in test [6] and in test [7] was inactive. The compound was classed as inactive in test [8]. Besides, the AC50 in test [2] was 27.7 µM (active); in test [4] it was 28.5 µM (active).

In the case of `Cc1ccc(-c2c(Cl)nc(C#N)n2S(=O)(=O)N(C)C)cc1`, the outcome in test [1], in test [4], in [7] and in [8] was inactive. Also, the half-maximal activity concentration (AC50) in test [2] is 71.9 µM (active); in test [3], 20.1 µM (active); in [5], 17.3 µM (active); in test [6], 1.55 µM (active).

On to `CCCCNC(=O)OCC#CI`, for which the call in [1], in [2], in test [3], in [4], in [5] and in test [7] was inactive. Besides, in test [8], the compound was classed as inactive. Also, the AC50 was 35.9 µM (active) in test [2], 78.1 µM (active) in test [3], 12.8 µM (active) in [5] and 24 µM (active) in [6].

Consider `CCOC(=O)CC(SP(=S)(OC)OC)C(=O)OCC` (stereo not drawn), for which the AC50 in test [1] is 43.3 µM (active); in test [7] it was 37.4 µM (active); in test [8], 34.6 µM (active); in [9], 38.7 µM (active). Further, the call in test [1], in test [2], in test [3], in test [4], in test [5] and in test [6] was inactive.

Take `C=CCC1=C(C)[C@@H](OC(=O)[C@@H]2[C@@H](C=C(C)C)C2(C)C)CC1=O`: the compound was classed as inactive in [1], in [2], in test [3], in test [4], in test [5] and in [6]. In addition, in test [7], the call was inactive.

On to `CC(Oc1ccc(Cl)cc1Cl)C(=O)O` (stereo not drawn), for which the compound was called inactive in [1], in test [2], in test [3], in [4], in test [5] and in [6]. Further, the compound was classed as inactive in test [7] and in [8].

For `CCCCOC(=O)c1ccccc1C(=O)OCCCC`, the call in test [1], in [10], in test [3], in [5], in test [6] and in test [7] was inactive. In addition, the call in test [8] was inactive.

On to `O=C(O)c1nc(Cl)ccc1Cl`, for which the outcome in test [1], in test [10], in [2], in test [3], in test [4] and in [6] was inactive. Besides, the compound was called inactive in test [7] and in [8].

Consider `COC(=O)c1ccccc1C(=O)OC`, for which the compound was classed as inactive in test [1], in test [2], in test [3], in test [4], in test [5] and in test [6]. For the same compound, the compound was classed as inactive in [7] and in [8].

`OC(c1ccc(Cl)cc1)(c1cncnc1)c1ccccc1Cl` (stereo not drawn): the compound was classed as inactive in [1], in test [10], in test [2], in test [3], in [4] and in [6]. Moreover, the compound was classed as inactive in test [7] and in test [8]. For the same compound, in test [5], the concentration at half-maximal activity (AC50) is 63 µM (active).

As to `CN(C)C(=S)SSC(=S)N(C)C`, the compound was classed as inactive in [1], in test [2], in test [3], in test [4], in [5] and in test [6]. Further, the result in [7] and in [8] was inactive. In addition, the half-maximal activity concentration (AC50) in [3] is 77 µM (active).

With `CO/C=C(/C(=O)OC)c1ccccc1Oc1cc(Oc2ccccc2C#N)ncn1`, the compound was called inactive in [1], in test [10], in [2], in [3], in [4] and in [5]. In addition, the outcome in test [6], in [7] and in test [8] was inactive. The AC50 in test [6] is 7.48 µM (active) and 1.44 µM (active); in test [7] it was 5.69 µM (active).

Regarding `C=CCC1=C(C)C(OC(=O)C2C(C=C(C)C)C2(C)C)CC1=O` (stereo not drawn), the AC50 in [1] is 65.3 µM (active). In addition, the outcome in test [2], in test [3], in test [4], in test [5], in [6] and in test [7] was inactive. The compound was called inactive in test [8].

Turning to `N#Cc1cc(Br)c(O)c(Br)c1`, the call in [1], in [2], in [7] and in test [8] was inactive. For the same compound, the AC50 in test [10] was 57.5 µM (active) and 55.7 µM (active); in test [3], 57.3 µM (active) and 72.4 µM (active); in [5], 57.9 µM (active) and 74.3 µM (active).

For `CNC(=O)ON=CC(C)(C)SC`, the outcome in test [1], in [10], in [2], in test [3], in test [4] and in test [5] was inactive. In [6], the outcome was inactive. The AC50 was 3.47 µM (active) in test [7] and 2.31 µM (active) in [8].

The values are drawn from PubChem BioAssay (EPA / NIEHS).
